The entries come from a sample that favours hits as a whole.
TTR transcr act: increases transthyretin transcription. activation, % at 16.7 µM. AID 1117267. actives 1.3% (n = 92,000). SH-SY5Y TTR promoter Gaussia luciferase, luminescence; 100% = recombinant luciferase protein wells;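 active means activation above the mean of all tested compounds plus 3 SD, cut at about 9.5% in these data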;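 further: cells exposed to compounds for one day before reading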
HuH7 TTR inh: decreases TTR transcription in HuH7 cells in activator counter-screen | inhibition, % at 16.7 µM | HuH7 TTR promoter-Gaussia luciferase reporter, luminescence | AID 1117279 | actives 4% (n = 1,100) | shares compounds with TTR transcr act;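 active means average inhibition above the solvent-only control wells' mean plus 3 SD, cut at about 15% in these data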;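 further: inhibitors lower well luminescence so higher value means more inhibition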
TTR up confirm: confirmation of human transthyretin transcription activators; shares compounds with TTR transcr act; SHSY5Y TTR promoter Gaussia luciferase, luminescence; 100% = purified Lucia enzyme wells, no cells; activation, % at 16.7 µM; 1,100 tested, under 10 active; AID 1117280;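 active means mean activation above a set limit taken from the earlier primary screen, cut at about 11% in these data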
Each line names hits and unclear results; the compound was inactive in the other large screens (follow-up assays come after a bar, where shown); ! = a repeat was not active.

Cc1cc(C(=O)OCC(=O)N2CCOCC2)c(C)n1-c1ccccc1	none
Cc1ccc(C#N)c(SCc2cccc(Br)c2)n1	TTR transcr act 13 | HuH7 TTR inh inactive | TTR up confirm inactive
CSc1nnnn1-c1ccc(C)c(Cl)c1	none
CC1CCN(CC(=O)NCCc2ccc(F)cc2)CC1	none
C=CCn1c(C)cc(C(=O)CSc2nc(N)cc(N)n2)c1C	none
O=C(c1ccc(Cl)c(S(=O)(=O)N2CCOCC2)c1)N1CCCC1	none
O=S1(=O)c2ccc(N3CC[C@@H](O)C3)cc2OCCCN1C1CC1	none
O=C(OCC(=O)N1CCN(c2ccccc2)CC1)c1ccc(O)cc1O	TTR transcr act 15 | HuH7 TTR inh inactive | TTR up confirm inactive
O=C(O)CCCCN1C(=O)C=CC1=O	none
O=C(NCCc1ccccc1)OCc1cn(Cc2cc(F)cc(F)c2)nn1	none
CC(C(=O)NC1CCCCC1)N(Cc1ccc(F)cc1)C(=O)c1snc(C(N)=O)c1N (centres undefined)	none
CC[C@@]1(c2cccc(Cl)c2)C(=O)N(C(=O)OC(C)C)N1C(=O)OC(C)C	none
COc1ccc(S(=O)(=O)N2CCC[C@H]2C(=O)NCc2ccc(Cl)cc2)cc1	none
CCC(=O)Nc1nnc(-c2ccco2)o1	none
Cc1cc(N2CCOCC2)nc2ccc(NC(=O)C3CCCCC3)cc12	none
CCOc1cccc(CNc2ccc(O)cc2)c1OCc1ccc(Cl)cc1Cl	none
C[C@H]1[C@@H](OC(=O)N2CCOCC2)CC[C@@]23CCCN2C(=O)CCC[C@@H]13	none
Cc1noc(C)c1NC(=O)N(C)C[C@H]1OCc2cn(nn2)CCCC(=O)N([C@H](C)CO)C[C@@H]1C	none
CCCCOc1ncnc2c1[nH]c1ccc(OC)cc12	none
CCOC(=O)[C@@H]1CSCCS(=O)(=O)N1C(=O)[C@H](CC(C)C)NC(=O)OC(C)(C)C	none
CC(=O)C1CCC2C3CCC4=CC(=O)C=CC4(C)C3CCC12C (centres undefined)	none
CCCc1nc2c(s1)CCc1onc(-c3ccc(OC)cc3)c1-2	none
O=C(Cc1cc(=O)[nH][nH]1)N/N=C/c1cccc(Cl)c1Cl	TTR transcr act 23! | HuH7 TTR inh inactive | TTR up confirm inactive
Cc1c(C(O)(c2ccccc2)c2ccccc2)[n+]2ccccc2n1C	none
CC(C)C[C@H](NC1(C(=O)NCCc2c[nH]c3ccccc23)CCN(C)CC1)C(=O)NCCCc1ccccc1	none
C[C@H]1[C@@H](c2ccccc2)OC(O)([C@H](Cc2ccccc2)NC(=O)OC(C)(C)C)CN1C (some centres undefined)	none
C[C@H]1[C@@H](NC(=O)C2CCCCC2)CC[C@@]23CCCN2C(=O)CCC[C@@H]13	none
Cc1ccc(CN2CCCCC(NC(=O)c3cccc(C(F)(F)F)c3)C2=O)cc1 (centres undefined)	none
COC(=O)[C@]12C[C@H](CC(=O)NCCC(C)C)C(=O)N(CCc3ccc(OC)c(OC)c3)C1=C[C@H](COCc1ccccc1)O[C@@H]2C	none
CC(C)C[C@H](NC(C)(C)C(=O)NC1CCCCC1)C(=O)NCCc1c[nH]c2ccccc12	none
CC1CCC2(CCC(=O)N2C[C@@H](O)c2ccccc2)CC1 (some centres undefined)	none
O=C(Cc1ccc(F)cc1)N/N=C/c1ccccn1	none
C#CCOCCOCCOCCNc1nc(N2CCN(C(=O)Cn3cc(CCO)nn3)CC2)nc(N2CCN(C(=O)[C@H]([C@@H](C)O)n3cc(CCCCN)nn3)CC2)n1	TTR transcr act 11.2 | HuH7 TTR inh inactive | TTR up confirm inactive
Cc1cc(C)cc(C(=O)N2CCC(CCC(=O)NC3CC3)CC2)c1	none
CC[C@H]1/C(=C/c2ccccc2)N2C(=O)C[C@H](c3ccccc3)N=C2N1C	none
COC(=O)[C@@H]1C[C@H]1[C@@H](NS(=O)(=O)c1ccccc1)c1ccccc1	TTR transcr act 10 | HuH7 TTR inh inactive | TTR up confirm inactive
O=C1[C@H]2[C@@H](c3ccc(Cl)cc3)N3C(=O)N(c4cccc(Cl)c4)C(=O)[C@@]3(Cc3ccccc3)[C@H]2C(=O)N1C1CCCCC1	TTR transcr act 16 | HuH7 TTR inh inactive | TTR up confirm inactive
COc1ccc(O)cc1CN1CCN(c2ncc(Cc3ccccc3)cn2)CC1	none
CCOC(=O)N1CCN(C(=O)C[C@H]2C[C@@]3(C(=O)OC)C(=C[C@H](C(C)C)O[C@@H]3C3CC3)N(CCc3ccc(OC)c(OC)c3)C2=O)CC1	none
C#CCNC(=O)C[C@@H]1C(=O)N2CCCC3=C2[C@@]1(C(=O)OCC)CCC3	none
C[C@H]1CN=C(N(C)C)N1CCc1ccccc1	TTR transcr act 10.2 | HuH7 TTR inh inactive | TTR up confirm inactive
COc1ccc(/C=N/NC(=O)COc2cccc3cccnc23)cc1OC	none
O=C(Cc1cc(=O)[nH][nH]1)N/N=C/c1c(Cl)cccc1Cl	none
CC/C=C\[C@H](O)[C@H](O)C1=C(C)C(=O)[C@]2(O1)C(=O)N[C@@](OC)(C(=O)c1ccccc1)[C@@H]2O	none
CC(C)c1ccccc1NC(=O)C1CCCN(C(=O)c2ccc(Cl)cc2)C1 (centres undefined)	none
COc1ccc2cc(-c3cn(C(=O)N(c4ccccc4)c4ccccc4)nn3)ccc2c1	none
Clc1ccccc1Cn1ccc2ccc(-c3ccc4ccn(Cc5ccccc5Cl)c4c3)cc21	none
NC(=O)c1nc(-c2ccccc2)c(-c2ccccc2)[nH]c1=O	none
O=C(CN1C(=O)N/C(=C\c2ccccc2OCc2ccc(C(=O)O)cc2)C1=O)Nc1ccc(F)cc1	none
Fc1ccc(NC2CCC23CCC(c2ccccc2)CC3)cc1C(F)(F)F (centres undefined)	none
O=C(Nc1ccc(Br)cc1)OC1CC2CC1[C@H]1CCCCN1C2 (some centres undefined)	none
CCOC(=O)C1=C(c2ccccc2)OC(N)=C(C#N)C1c1ccco1 (centres undefined)	TTR transcr act 13.5 | HuH7 TTR inh inactive | TTR up confirm inactive
CCCOc1ccc(N2C(=O)CC(SC(=NC)Nc3ccc(F)cc3)C2=O)cc1 (centres undefined)	none
CC(=O)c1ccc(NC(=O)Nc2sc(NS(=O)(=O)c3ccccc3)nc2C)cc1	TTR transcr act 30 | HuH7 TTR inh inactive | TTR up confirm inactive
COC(=O)C1CN(Cc2ccccc2)CCS(=O)(=O)N1Cc1cn(Cc2cccc(Cl)c2)nn1 (centres undefined)	none
C[C@@H]1[C@@H](O)C[C@@]2(C[C@H](O)c3cc(F)ccc3O2)O[C@H]1c1ccccc1Cl	none
O=C(OCC#CCSc1nnc(-c2cccc3ccccc23)o1)c1ccccc1	none
COC(=O)C1=C(C)OC(N)=C(C#N)C1c1ccccc1F (centres undefined)	none
CS(=O)(=O)N1N=C(c2cccs2)CC1c1ccccc1 (centres undefined)	none
O=C(Cn1ccccc1=O)c1cccs1	TTR transcr act 17 | HuH7 TTR inh inactive | TTR up confirm inactive
Brc1ccc(-c2noc3c2-c2nc(C4CCCCC4)sc2CC3)cc1	TTR transcr act 14 | HuH7 TTR inh inactive | TTR up confirm inactive
CC1(C(=O)NS(=O)(=O)c2cccc(Cl)c2)CCN1C(=O)Cc1cc(F)ccc1F (centres undefined)	none
O=C(COC(=O)c1ccc[n+]([O-])c1)Nc1cc([N+](=O)[O-])ccc1Cl	none
CCC(OC(=O)c1ccco1)C(=O)NCc1ccc(OC)cc1 (centres undefined)	none
O=C(O)CCc1nn2cc(-c3ccccc3)nc2[nH]c1=O	none
O=C(Nc1ccccc1C(F)(F)F)O[C@@H]1CC[C@@]23CCCN2C(=O)CCC[C@H]3C1	none
COc1ccccc1CN(CC(=O)NCc1ccco1)C(=O)CNS(=O)(=O)c1ccc(C)cc1	TTR transcr act 12 | HuH7 TTR inh inactive | TTR up confirm inactive
CSc1nnnn1-c1ccc(C(=O)O)cc1	TTR transcr act 19 | HuH7 TTR inh inactive | TTR up confirm inactive

Screening data: PubChem BioAssay, The Scripps Research Institute Molecular Screening Center
